# In PubChem BioAssay:
# The source made the active and inactive calls.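 How the source made its calls: active means NADPH fluorescence slope more negative than the mean of all samples by about 3 SD, 99.7% confidence; inactive means the rest.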
# Target: Voltage-gated potassium channel subunit beta-2 (Rattus norvegicus) (UniProt P62483)
# Assay: KvBeta positive modulators, primary screen, biochemical, NADPH fluorescence (AID 623);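 further: fluorescence intensity change per second fitted from 20 to 320 s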
# Details: Recombinant KvBeta, NADPH fluorescence decrease slope, 10 min; at 10 µM; active compounds read low
# Sequence of Voltage-gated potassium channel subunit beta-2 (Rattus norvegicus) (P62483 whole entry, looked up): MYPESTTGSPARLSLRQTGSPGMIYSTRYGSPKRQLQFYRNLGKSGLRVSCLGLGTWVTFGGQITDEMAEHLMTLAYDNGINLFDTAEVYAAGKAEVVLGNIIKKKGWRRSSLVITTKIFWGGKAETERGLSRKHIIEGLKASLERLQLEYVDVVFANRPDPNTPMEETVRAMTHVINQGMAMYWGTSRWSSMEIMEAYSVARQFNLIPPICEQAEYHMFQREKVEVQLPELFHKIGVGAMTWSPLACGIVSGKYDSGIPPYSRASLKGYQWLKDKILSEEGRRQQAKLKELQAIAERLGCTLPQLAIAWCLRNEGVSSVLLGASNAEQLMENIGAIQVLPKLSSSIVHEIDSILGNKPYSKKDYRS
row,SMILES,NADPH fluorescence slope
1,O=C(NCCSc1c[nH]c2ccccc12)c1ccco1,-4e-05 (inactive)
2,CCOC(=O)CSc1nc2cc(C(=O)N3CCC(C(N)=O)CC3)ccc2c(=O)n1-c1ccccc1,-5.8e-05 (inactive)
3,Cc1cc2c(cc(C(=O)OCC(=O)NCc3cccs3)n2C(C)C)o1,-5.1e-05 (inactive)
4,CC(=O)NC1CC2CCCC(C1)N2CC(=O)Nc1ccccc1 (stereo not given),-2.4e-05 (inactive)
5,C=CCNc1oc(-c2cccc3ccccc23)nc1C#N,1.5e-06 (inactive)
6,COC(=O)c1oc2ccc(Br)cc2c1NC(C)=O,-3.5e-05 (inactive)
7,COc1ccc(CCNC(=O)CSc2nnc(CNc3ccc(Cl)cc3)o2)cc1OC,-1.9e-05 (inactive)
8,CCCS(=O)(=O)C(=C1Nc2ccccc2N1)S(=O)(=O)CCC,-4.3e-05 (inactive)
9,CCn1cc(C(=O)NCCC2=CCCCC2)c(=O)c2cc(S(=O)(=O)N(C)C)ccc21,-4.1e-05 (inactive)
10,CCc1ccc(NC(=O)CS(=O)CC(=O)NC(C)CCc2ccco2)cc1 (stereo not given),-1.8e-05 (inactive)
11,O=C(OCCN=C1NS(=O)(=O)c2ccccc21)C1CC(=O)N(c2ccc(Cl)cc2)C1 (stereo not given),2.4e-05 (inactive)
12,O=C(c1cccc(C(=O)N2CCN(c3ccc(F)cc3)CC2)c1)N1CCN(c2ccc(F)cc2)CC1,-9.2e-05 (inactive)
13,CCOP(=O)(c1ccc(N(C)C)cc1)C(O)c1c(Cl)cccc1Cl (stereo not given),-3.5e-05 (inactive)
14,CN1CCN(C(=O)C2(NC(=O)Nc3cccc(F)c3)CCCCC2)CC1,-4.2e-05 (inactive)
15,CCCOC(=O)/C(C(N)=NCc1ccccc1)=C(\O)OCCC,0.00015 (inactive)
16,CC(=O)N1CCN(c2ccc(NC(=O)c3ccc(C(C)(C)C)cc3)cc2)CC1,-4e-05 (inactive)
17,OC(CN1CCOCC1)Cn1c(-c2cccc(Cl)c2)nc2ccccc21 (stereo not given),1.9e-05 (inactive)
18,CCN(CC)C(=O)C1CCC(CNS(=O)(=O)c2cccc3cccnc23)CC1 (stereo not given),-2.6e-05 (inactive)
19,CN(C)Cc1cn(CCC(=O)O)c2ccccc12,4.3e-05 (inactive)
20,CC(NS(=O)(=O)c1ccc(OCC(=O)N2CCOCC2)c(Cl)c1)c1ccccc1 (stereo not given),-3.1e-05 (inactive)

row,SMILES,NADPH fluorescence slope
1,CCOc1ccc2nc(N3CCC(C(=O)N4CCN(C5CCCCC5)CC4)CC3)sc2c1,6.2e-06 (inactive)
2,O=C(O)CSC1CC(=O)N(c2ccc(Cl)c(Cl)c2)C1=O (stereo not given),-5.1e-05 (inactive)
3,CCN(C(C)=O)c1nnc(CSc2nc3ccccc3s2)s1,2.8e-05 (inactive)
4,O=C(CNCCC1=CCCCC1)Nc1ccccc1N1CCCCC1,-2.4e-05 (inactive)
5,COCC(C)NC(=O)CCS(=O)(=O)c1nc(-c2ccc(OC)cc2)cc(C(F)(F)F)n1 (stereo not given),-2.1e-05 (inactive)
6,CSc1ccccc1NC(=O)C1CCCO1 (stereo not given),0.000108 (inactive)
7,O=C(CN(Cc1ccc(F)cc1)C(=O)Cn1nnc2ccccc21)NCC1CCCO1 (stereo not given),7.2e-05 (inactive)
8,O=C(CSc1nnc(-c2ccccc2)o1)N1CCc2ccccc2C1,-6.2e-05 (inactive)
9,CCn1c(-c2cc(Br)ccc2O)n[nH]c1=S,-3.5e-05 (inactive)
10,CCOC(=O)c1ccc(NS(=O)C23CC4CC(CC(C4)C2)C3)cc1 (stereo not given),-9e-06 (inactive)
11,O=C1CCC(c2ccccc2)N1C(=O)c1cccnc1 (stereo not given),-6.9e-05 (inactive)
12,CC1Cc2nc(SCC(N)=O)n(Cc3ccccc3)c(=O)c2S1 (stereo not given),2.5e-05 (inactive)
13,CCC(=O)Nc1cc(C)c(NC(=O)C23CC4CC(CC(C4)C2)C3)cn1,-3.3e-05 (inactive)
14,O=C(c1ccc(Br)o1)N(Cc1ccccc1)c1ccccn1,5.2e-05 (inactive)
15,CCN1C(=O)/C(=C2\C=Cc3ccccc3N2CC)OC1=S,-4.6e-05 (inactive)
16,COc1ccc(C)cc1S(=O)(=O)N(C)CC(=O)Nc1ccc2c(c1)OCCO2,3.4e-05 (inactive)
17,O=C(NC1CCCCC1)c1nc2c(nnn2Cc2ccccc2Cl)c(=O)[nH]1,-2.9e-05 (inactive)
18,O=C(NCCN1CCOCC1)c1ccc2c(c1)N(Cc1ccccc1F)C(=O)CS2,-2e-06 (inactive)
19,CN(C(=O)C1CCOC1)c1nnc(-c2cccnc2)s1 (stereo not given),-1.1e-05 (inactive)
20,c1ccc(-c2nc3nonc3c3nc4ccccc4n23)cc1,-2.9e-05 (inactive)
